# PMC7862700, “An all-to-all approach to the identification of sequence-specific readers for epigenetic DNA modifications on cytosine”
# How the values were obtained:
# Test in all cases: DAPPL (digital affinity profiling via proximity ligation, sequencing); 10 mM Tris-HCl pH 7.5, 50 mM NaCl, 1 mM DTT, 4% glycerol, room temperature, 30 min; GST-TFs on glutathione beads, 16-mer random dsDNA library, 0.1% formaldehyde crosslink after washing; high values mean tight binding
# FEV = target: T1, FEV (Homo sapiens, UniProt Q99581 1-238); conditions: protein: recombinant; tags: N-terminal GST; dsDNA, one strand shown
# T1 sequence: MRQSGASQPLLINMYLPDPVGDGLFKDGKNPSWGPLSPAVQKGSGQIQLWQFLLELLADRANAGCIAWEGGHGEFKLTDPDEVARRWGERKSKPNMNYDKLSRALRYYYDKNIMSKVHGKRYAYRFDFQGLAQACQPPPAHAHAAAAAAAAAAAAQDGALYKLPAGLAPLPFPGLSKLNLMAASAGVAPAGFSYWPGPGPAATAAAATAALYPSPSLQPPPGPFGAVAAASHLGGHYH
# Method in brief: (§1)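 Yeast served to express human transcription factors as GST fusions, which were then captured on glutathione beads and labelled with DNA barcodes. Pooled with a tag-only sample, they were incubated with 200 nmole of a 16-mer random double-stranded DNA library for 30 min at room temperature in Tris/NaCl/DTT/glycerol buffer, washed, crosslinked with 0.1% formaldehyde, ligated by proximity, amplified by PCR and sequenced. Dividing each hexamer's read frequency for a factor by its frequency for the tag-only sample gives the binding signal.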
# ETV5 = ETV5 (Homo sapiens, UniProt P41161 1-510); conditions: protein: recombinant; tags: N-terminal GST; dsDNA, one strand shown
# ETV5, sequence (P41161 whole entry): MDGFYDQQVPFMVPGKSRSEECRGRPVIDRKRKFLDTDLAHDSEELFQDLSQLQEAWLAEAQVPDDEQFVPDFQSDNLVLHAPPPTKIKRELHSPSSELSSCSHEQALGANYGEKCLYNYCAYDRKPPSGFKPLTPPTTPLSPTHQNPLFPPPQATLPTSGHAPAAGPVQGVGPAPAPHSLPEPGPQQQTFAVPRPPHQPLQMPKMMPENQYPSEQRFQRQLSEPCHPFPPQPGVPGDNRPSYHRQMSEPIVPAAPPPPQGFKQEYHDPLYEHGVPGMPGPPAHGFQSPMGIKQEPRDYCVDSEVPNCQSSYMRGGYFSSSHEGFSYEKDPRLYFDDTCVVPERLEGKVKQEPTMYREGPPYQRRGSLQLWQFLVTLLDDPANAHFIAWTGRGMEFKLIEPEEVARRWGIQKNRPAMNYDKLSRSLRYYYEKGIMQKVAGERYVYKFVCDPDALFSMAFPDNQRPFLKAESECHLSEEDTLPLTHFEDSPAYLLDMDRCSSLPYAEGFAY
# Method in brief: as §1
# HSF1 = HSF1 (Homo sapiens, UniProt Q00613 1-529); conditions: protein: recombinant; tags: N-terminal GST; chain copies: 3; dsDNA, one strand shown
# HSF1, sequence (Q00613 whole entry): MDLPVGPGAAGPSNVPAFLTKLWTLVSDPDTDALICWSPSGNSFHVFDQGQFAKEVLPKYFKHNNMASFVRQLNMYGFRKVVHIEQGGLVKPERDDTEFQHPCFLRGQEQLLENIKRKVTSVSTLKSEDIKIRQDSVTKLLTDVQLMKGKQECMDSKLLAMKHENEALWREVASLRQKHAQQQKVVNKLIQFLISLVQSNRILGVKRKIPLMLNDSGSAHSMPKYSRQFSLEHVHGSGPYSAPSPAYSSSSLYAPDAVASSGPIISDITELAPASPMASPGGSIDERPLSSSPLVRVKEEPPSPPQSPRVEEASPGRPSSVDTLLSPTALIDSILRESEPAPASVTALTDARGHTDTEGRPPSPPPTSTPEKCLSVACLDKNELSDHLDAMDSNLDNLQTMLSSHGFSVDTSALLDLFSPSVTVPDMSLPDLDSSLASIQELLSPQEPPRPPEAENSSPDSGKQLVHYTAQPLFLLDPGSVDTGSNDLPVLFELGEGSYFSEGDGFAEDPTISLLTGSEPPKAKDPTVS
# Method in brief: as §1
# SPIC = target: T2, SPIC (Homo sapiens, UniProt Q8N5J4 1-248); conditions: protein: recombinant; tags: N-terminal GST; dsDNA, one strand shown
# T2 sequence: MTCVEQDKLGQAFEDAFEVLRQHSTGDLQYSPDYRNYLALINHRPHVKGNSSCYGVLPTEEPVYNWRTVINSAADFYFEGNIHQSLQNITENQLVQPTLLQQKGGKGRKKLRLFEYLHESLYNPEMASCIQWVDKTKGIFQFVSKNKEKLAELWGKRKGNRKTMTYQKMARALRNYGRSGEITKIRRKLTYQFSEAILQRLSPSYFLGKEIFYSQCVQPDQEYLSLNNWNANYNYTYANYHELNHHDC
# Method in brief: as §1
# ELF4 = ELF4 (Homo sapiens, UniProt Q99607 1-663); conditions: protein: recombinant; tags: N-terminal GST; dsDNA, one strand shown
# ELF4, sequence (Q99607 whole entry): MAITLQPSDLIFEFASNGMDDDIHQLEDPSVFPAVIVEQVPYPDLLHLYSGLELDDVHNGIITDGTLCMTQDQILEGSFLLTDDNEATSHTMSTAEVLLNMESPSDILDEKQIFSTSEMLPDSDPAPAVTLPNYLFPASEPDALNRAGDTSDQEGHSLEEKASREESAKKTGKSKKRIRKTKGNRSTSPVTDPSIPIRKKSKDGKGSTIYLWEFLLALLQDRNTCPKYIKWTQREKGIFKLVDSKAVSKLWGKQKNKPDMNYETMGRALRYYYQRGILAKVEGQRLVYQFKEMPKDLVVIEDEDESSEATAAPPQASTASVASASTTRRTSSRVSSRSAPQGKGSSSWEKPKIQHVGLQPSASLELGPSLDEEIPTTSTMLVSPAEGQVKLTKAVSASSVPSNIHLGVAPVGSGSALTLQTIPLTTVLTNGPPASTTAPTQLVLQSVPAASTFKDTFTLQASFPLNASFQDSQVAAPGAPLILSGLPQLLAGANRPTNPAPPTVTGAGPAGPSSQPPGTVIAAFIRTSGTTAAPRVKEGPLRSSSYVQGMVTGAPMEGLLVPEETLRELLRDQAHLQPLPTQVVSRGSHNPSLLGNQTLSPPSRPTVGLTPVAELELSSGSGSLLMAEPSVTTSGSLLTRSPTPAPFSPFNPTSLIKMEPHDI
# Method in brief: as §1
# ELK4 = target: T3, ELK4 (Homo sapiens, UniProt P28324-2 1-405); conditions: protein: recombinant; tags: N-terminal GST; dsDNA, one strand shown
# T3 sequence: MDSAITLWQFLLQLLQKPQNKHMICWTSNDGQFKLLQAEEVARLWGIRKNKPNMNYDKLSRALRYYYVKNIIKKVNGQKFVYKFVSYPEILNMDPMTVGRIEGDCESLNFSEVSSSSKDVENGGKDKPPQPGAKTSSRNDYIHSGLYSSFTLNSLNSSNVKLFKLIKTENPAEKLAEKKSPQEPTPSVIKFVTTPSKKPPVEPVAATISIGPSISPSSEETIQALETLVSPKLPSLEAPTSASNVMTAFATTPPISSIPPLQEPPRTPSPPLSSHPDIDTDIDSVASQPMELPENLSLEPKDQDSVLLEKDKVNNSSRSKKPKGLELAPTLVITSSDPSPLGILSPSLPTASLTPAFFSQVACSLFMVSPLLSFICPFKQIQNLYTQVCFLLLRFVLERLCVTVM
# Method in brief: as §1
# ETV2 = target: T4, ETV2 (Homo sapiens, UniProt O00321 1-342); conditions: protein: recombinant; tags: N-terminal GST; dsDNA, one strand shown
# T4 sequence: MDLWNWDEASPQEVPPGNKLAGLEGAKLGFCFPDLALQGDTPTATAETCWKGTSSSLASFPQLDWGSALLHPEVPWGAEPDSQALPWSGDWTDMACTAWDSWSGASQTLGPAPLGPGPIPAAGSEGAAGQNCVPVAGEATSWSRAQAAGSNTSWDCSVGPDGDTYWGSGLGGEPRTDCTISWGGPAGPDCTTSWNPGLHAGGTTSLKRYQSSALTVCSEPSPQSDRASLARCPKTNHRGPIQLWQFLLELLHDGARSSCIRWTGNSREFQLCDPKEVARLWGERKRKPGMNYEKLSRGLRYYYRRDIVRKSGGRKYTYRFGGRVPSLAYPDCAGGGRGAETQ
# Method in brief: as §1
# ELF3 = target: T5, ELF3 (Homo sapiens, UniProt P78545 1-371); conditions: protein: recombinant; tags: N-terminal GST; dsDNA, one strand shown
# T5 sequence: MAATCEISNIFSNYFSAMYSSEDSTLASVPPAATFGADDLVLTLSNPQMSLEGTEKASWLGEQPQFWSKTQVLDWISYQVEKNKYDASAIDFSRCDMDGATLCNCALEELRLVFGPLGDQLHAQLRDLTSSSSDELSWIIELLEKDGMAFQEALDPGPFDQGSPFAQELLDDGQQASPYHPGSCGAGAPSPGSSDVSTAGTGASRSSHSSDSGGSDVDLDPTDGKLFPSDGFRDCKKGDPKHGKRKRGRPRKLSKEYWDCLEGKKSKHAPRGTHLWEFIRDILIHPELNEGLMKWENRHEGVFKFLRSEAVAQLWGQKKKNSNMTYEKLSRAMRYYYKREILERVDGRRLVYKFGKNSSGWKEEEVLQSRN
# Method in brief: as §1
# CRX = CRX (Homo sapiens, UniProt O43186 1-299); conditions: protein: recombinant; tags: N-terminal GST; dsDNA, one strand shown
# CRX, sequence (O43186 whole entry): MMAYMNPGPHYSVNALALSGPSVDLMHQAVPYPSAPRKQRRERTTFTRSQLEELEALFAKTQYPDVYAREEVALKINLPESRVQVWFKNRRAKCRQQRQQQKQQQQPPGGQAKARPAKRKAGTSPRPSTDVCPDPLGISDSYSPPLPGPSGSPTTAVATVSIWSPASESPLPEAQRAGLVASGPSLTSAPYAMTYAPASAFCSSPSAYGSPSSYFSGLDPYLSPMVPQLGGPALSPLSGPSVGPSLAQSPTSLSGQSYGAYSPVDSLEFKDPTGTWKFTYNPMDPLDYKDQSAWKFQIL
# Method in brief: as §1
# ETV1 = ETV1 (Homo sapiens, UniProt P50549 1-477); conditions: protein: recombinant; tags: N-terminal GST; dsDNA, one strand shown
# ETV1, sequence (P50549 whole entry): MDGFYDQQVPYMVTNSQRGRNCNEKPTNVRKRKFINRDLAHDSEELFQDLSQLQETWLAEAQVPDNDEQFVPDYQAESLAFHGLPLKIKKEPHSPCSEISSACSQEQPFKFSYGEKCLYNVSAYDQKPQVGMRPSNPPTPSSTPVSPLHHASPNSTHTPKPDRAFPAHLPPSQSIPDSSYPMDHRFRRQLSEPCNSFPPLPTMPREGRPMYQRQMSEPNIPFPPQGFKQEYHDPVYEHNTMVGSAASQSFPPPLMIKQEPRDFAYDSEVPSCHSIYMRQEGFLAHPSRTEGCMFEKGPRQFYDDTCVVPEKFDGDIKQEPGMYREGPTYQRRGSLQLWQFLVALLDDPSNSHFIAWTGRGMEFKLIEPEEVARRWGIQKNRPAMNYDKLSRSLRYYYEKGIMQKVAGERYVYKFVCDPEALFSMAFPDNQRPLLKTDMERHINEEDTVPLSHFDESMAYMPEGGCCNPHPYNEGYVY
# Method in brief: as §1
sequence,measurement,setting,value
CTGATC,binding signal,FEV,"1.31 fold enrichment (6-mer frequency, TF over GST control)"
same,binding signal,ETV5,"1.29 fold enrichment (6-mer frequency, TF over GST control)"
same,binding signal,HSF1,"1.53 fold enrichment (6-mer frequency, TF over GST control)"
same,binding signal,SPIC,"1.57 fold enrichment (6-mer frequency, TF over GST control)"
same,binding signal,ELF4,"1.41 fold enrichment (6-mer frequency, TF over GST control)"
same,binding signal,ELK4,"1.39 fold enrichment (6-mer frequency, TF over GST control)"
same,binding signal,ETV2,"1.13 fold enrichment (6-mer frequency, TF over GST control)"
same,binding signal,ELF3,"1.25 fold enrichment (6-mer frequency, TF over GST control)"
same,binding signal,CRX,"1.95 fold enrichment (6-mer frequency, TF over GST control)"
same,binding signal,ETV1,"1.43 fold enrichment (6-mer frequency, TF over GST control)"
TTTGAG,binding signal,FEV,"1.03 fold enrichment (6-mer frequency, TF over GST control)"
same,binding signal,ETV5,"1.02 fold enrichment (6-mer frequency, TF over GST control)"
same,binding signal,HSF1,"1.1 fold enrichment (6-mer frequency, TF over GST control)"
same,binding signal,SPIC,"1.36 fold enrichment (6-mer frequency, TF over GST control)"
same,binding signal,ELF4,"1.02 fold enrichment (6-mer frequency, TF over GST control)"
same,binding signal,ELK4,"1.23 fold enrichment (6-mer frequency, TF over GST control)"
same,binding signal,ETV2,"1.04 fold enrichment (6-mer frequency, TF over GST control)"
same,binding signal,ELF3,"1.08 fold enrichment (6-mer frequency, TF over GST control)"
same,binding signal,CRX,"1.23 fold enrichment (6-mer frequency, TF over GST control)"
same,binding signal,ETV1,"1.14 fold enrichment (6-mer frequency, TF over GST control)"
CACTTC,binding signal,FEV,"5.06 fold enrichment (6-mer frequency, TF over GST control)"
same,binding signal,ETV5,"3.62 fold enrichment (6-mer frequency, TF over GST control)"
same,binding signal,HSF1,"1.3 fold enrichment (6-mer frequency, TF over GST control)"
same,binding signal,SPIC,"3.53 fold enrichment (6-mer frequency, TF over GST control)"
same,binding signal,ELF4,"3.48 fold enrichment (6-mer frequency, TF over GST control)"
same,binding signal,ELK4,"3.01 fold enrichment (6-mer frequency, TF over GST control)"
same,binding signal,ETV2,"3.4 fold enrichment (6-mer frequency, TF over GST control)"
same,binding signal,ELF3,"3.05 fold enrichment (6-mer frequency, TF over GST control)"
same,binding signal,CRX,"1.07 fold enrichment (6-mer frequency, TF over GST control)"
same,binding signal,ETV1,"3.73 fold enrichment (6-mer frequency, TF over GST control)"
CAGGAT,binding signal,FEV,"1.27 fold enrichment (6-mer frequency, TF over GST control)"
same,binding signal,ETV5,"1.19 fold enrichment (6-mer frequency, TF over GST control)"
same,binding signal,HSF1,"1.08 fold enrichment (6-mer frequency, TF over GST control)"
same,binding signal,SPIC,"1.04 fold enrichment (6-mer frequency, TF over GST control)"
same,binding signal,ELF4,"1.11 fold enrichment (6-mer frequency, TF over GST control)"
same,binding signal,ELK4,"1.23 fold enrichment (6-mer frequency, TF over GST control)"
same,binding signal,ETV2,"1.15 fold enrichment (6-mer frequency, TF over GST control)"
same,binding signal,ELF3,"1.12 fold enrichment (6-mer frequency, TF over GST control)"
same,binding signal,CRX,"1.35 fold enrichment (6-mer frequency, TF over GST control)"
same,binding signal,ETV1,"1.34 fold enrichment (6-mer frequency, TF over GST control)"
TAGCAA,binding signal,FEV,"1.17 fold enrichment (6-mer frequency, TF over GST control)"
same,binding signal,ETV5,"1.33 fold enrichment (6-mer frequency, TF over GST control)"
same,binding signal,HSF1,"1.59 fold enrichment (6-mer frequency, TF over GST control)"
same,binding signal,SPIC,"1.14 fold enrichment (6-mer frequency, TF over GST control)"
same,binding signal,ELF4,"1.34 fold enrichment (6-mer frequency, TF over GST control)"
same,binding signal,ELK4,"1.38 fold enrichment (6-mer frequency, TF over GST control)"
same,binding signal,ETV2,"1.36 fold enrichment (6-mer frequency, TF over GST control)"
same,binding signal,ELF3,"1.36 fold enrichment (6-mer frequency, TF over GST control)"
same,binding signal,CRX,"1.46 fold enrichment (6-mer frequency, TF over GST control)"
same,binding signal,ETV1,"1.23 fold enrichment (6-mer frequency, TF over GST control)"
CCTGGT,binding signal,FEV,"1.25 fold enrichment (6-mer frequency, TF over GST control)"
same,binding signal,ETV5,"1.42 fold enrichment (6-mer frequency, TF over GST control)"
same,binding signal,HSF1,"1.08 fold enrichment (6-mer frequency, TF over GST control)"
same,binding signal,SPIC,"1.34 fold enrichment (6-mer frequency, TF over GST control)"
same,binding signal,ELF4,"1.35 fold enrichment (6-mer frequency, TF over GST control)"
same,binding signal,ELK4,"1.2 fold enrichment (6-mer frequency, TF over GST control)"
same,binding signal,ETV2,"1.56 fold enrichment (6-mer frequency, TF over GST control)"
same,binding signal,ELF3,"1.13 fold enrichment (6-mer frequency, TF over GST control)"
same,binding signal,CRX,"1.1 fold enrichment (6-mer frequency, TF over GST control)"
same,binding signal,ETV1,"1.54 fold enrichment (6-mer frequency, TF over GST control)"
TGTATC,binding signal,FEV,"1.41 fold enrichment (6-mer frequency, TF over GST control)"
same,binding signal,ETV5,"1.4 fold enrichment (6-mer frequency, TF over GST control)"
same,binding signal,HSF1,"1.16 fold enrichment (6-mer frequency, TF over GST control)"
same,binding signal,SPIC,"1.46 fold enrichment (6-mer frequency, TF over GST control)"
same,binding signal,ELF4,"1.44 fold enrichment (6-mer frequency, TF over GST control)"
same,binding signal,ELK4,"1.46 fold enrichment (6-mer frequency, TF over GST control)"
same,binding signal,ETV2,"1.36 fold enrichment (6-mer frequency, TF over GST control)"
same,binding signal,ELF3,"1.41 fold enrichment (6-mer frequency, TF over GST control)"
same,binding signal,CRX,"1.15 fold enrichment (6-mer frequency, TF over GST control)"
same,binding signal,ETV1,"1.37 fold enrichment (6-mer frequency, TF over GST control)"
